High-throughput results from PubChem BioAssay.
This is a sample that favours compounds with a hit; in the whole collection about 2.8% have one here.
EP2 mod – EP2 receptor (human) modulation; P43116; EP2-expressing cells, cAMP HTRF FRET, PGE2 co-stimulation; induction, % at 25 µM; 260,000 compounds, 0.83% hits; AID 940;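 active = compounds whose cAMP rise, as percent of the full-agonist control response, exceeds 60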;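 also: rat C6 glioma line stably carrying human EP2 under a CMV promoter; the protocol text gives 20 µM as final concentration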
p47phox inh – inhibitors of human p47phox binding; p47phox/p22phox peptide binding, fluorescence polarization, 2 h; 220,000 compounds, 0.53% hits; P14598; inhibition, % at 24.7 µM; AID 1274;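 active = inhibition above about 30%, limit read from the data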
EP2 antag – inhibitors of human EP2 prostaglandin E2 receptor; C6 glioma cells expressing human EP2, cAMP TR-FRET; cells stimulated with saturating PGE2; inhibition, % at 25 µM; 260,000 compounds, 0.52% hits; AID 1422;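 active = percent inhibition above 40 after rounding to a whole number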;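 also: rat C6 glioma host cells with rolipram phosphodiesterase inhibitor present; the protocol text gives 20 µM as final concentration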
Furin inhibitor – inhibitors of human furin | P09958 | purified furin, fluorogenic substrate cleavage | inhibition, % at 20 µM or 30 µM | 220,000 compounds, 0.061% hits; in the data active = inhibition above about 25%
HSV replic up – increases HSV replication in cells. HSV replication augmentation in cells, fold increase. maximum fold increase. 220,000 compounds, 0.005% hits. AID 1956; in the data active = maximum fold increase above about 1.5; inconclusive = no clear call, values can overlap the other calls; tested in PC3 cells
Wee1 degr inh – inhibitors of human Wee1 degradation | reporter increase, % at 5 µM | P30291 | 220,000 compounds, 1.2% hits | HeLa Luc-Wee1K328M stability, luciferase luminescence; 100% = proteasome inhibitor MG132 effect;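 active = activation above the mean of all tested compounds plus 3 SD, set per screening run, cut at about 8.8% in these data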;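 also: cells exposed to compound for 20 h before luminescence read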
Target sequence (P30291 whole entry K328M): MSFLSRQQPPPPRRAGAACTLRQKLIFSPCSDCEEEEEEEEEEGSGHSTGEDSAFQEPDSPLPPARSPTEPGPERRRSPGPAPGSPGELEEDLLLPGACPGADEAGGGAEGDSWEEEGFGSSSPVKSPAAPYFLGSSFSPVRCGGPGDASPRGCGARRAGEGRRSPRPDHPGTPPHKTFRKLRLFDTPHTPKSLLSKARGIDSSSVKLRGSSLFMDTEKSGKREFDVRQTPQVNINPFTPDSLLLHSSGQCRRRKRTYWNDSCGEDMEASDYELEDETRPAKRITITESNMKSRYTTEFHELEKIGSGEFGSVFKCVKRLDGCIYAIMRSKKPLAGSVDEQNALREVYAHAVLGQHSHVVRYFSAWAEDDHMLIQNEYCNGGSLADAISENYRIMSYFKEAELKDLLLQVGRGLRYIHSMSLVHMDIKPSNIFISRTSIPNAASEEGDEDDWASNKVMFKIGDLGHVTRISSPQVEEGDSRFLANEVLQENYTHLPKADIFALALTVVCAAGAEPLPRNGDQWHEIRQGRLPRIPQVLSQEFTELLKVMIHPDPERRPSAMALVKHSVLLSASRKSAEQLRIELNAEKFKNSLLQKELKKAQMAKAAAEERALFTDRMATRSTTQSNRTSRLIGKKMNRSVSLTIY
Wee1 stab conf – confirmation of human Wee1 degradation inhibitors; 1,100 compounds, 4% hits; HeLa Luc-Wee1K328M degradation, luminescence; vehicle 0%, proteasome-blocked wells 100%; shares compounds with Wee1 degr inh; AID 1410; activation, % at 5 µM; in the data active = activation above about 8.9%
Large screens that a line does not name were inactive (follow-up assays come after a bar, where shown).

O=C(Nc1ccc(F)cc1F)c1csc(-c2cccs2)n1	Wee1 degr inh 11 | Wee1 stab conf inactive
CCS(=O)(=O)Nc1cccc(-c2nc3cccnc3s2)c1	Wee1 degr inh 12.2 | Wee1 stab conf inactive
COc1ccc(CN(Cc2coc3ccc(C)cc3c2=O)CC2CCCO2)c(OC)c1 (centres undefined)	none (no result: p47phox inh, Furin inhibitor, HSV replic up, Wee1 degr inh)
O=C(c1ccco1)N1CCC[C@H]1Cn1nc(-c2ccc3c(c2)OCO3)ccc1=O	none (no result: p47phox inh, EP2 antag, Furin inhibitor, HSV replic up, Wee1 degr inh)
Cc1ccc2cc3c(N)c(C(=O)Nc4c(C)[nH]c(=O)[nH]c4=O)sc3nc2c1	Wee1 degr inh 11.7 | Wee1 stab conf inactive
COc1cccc(OC(=O)c2cc3ccccc3oc2=O)c1	Wee1 degr inh 15.5 | Wee1 stab conf inactive
O=C(NCc1ccc(OC(F)(F)F)cc1)C12CN(Cc3ccccc3)CC1C(c1cccc([N+](=O)[O-])c1)=NO2 (centres undefined)	Wee1 degr inh 26.4 | Wee1 stab conf inactive
CN(Cc1c(F)cccc1Cl)c1ccc(S(=O)(=O)N2CCOCC2)cn1	Wee1 degr inh 12.3 | Wee1 stab conf inactive
COc1ccccc1/C=C/C(=O)Nc1ccc2c(c1)CCC2	Wee1 degr inh 11 | Wee1 stab conf inactive
NNC(=O)CN1C(c2ccccc2Br)=Nc2ccc(Br)cc2C1c1ccccc1 (centres undefined)	Wee1 degr inh 11.1 | Wee1 stab conf inactive
O=C(CN1CCC(n2nnc3cc(C(F)(F)F)ccc32)CC1)Nc1ccc2c(c1)OCCO2	Wee1 degr inh 15 | Wee1 stab conf inactive
Oc1c(CN2CCOCC2)ccc2ccccc12	Wee1 degr inh 11 | Wee1 stab conf inactive
CC1(C)CC(=O)C2=C(C1)N=C1SCCC(=O)N1C2c1cccc([N+](=O)[O-])c1 (centres undefined)	Wee1 degr inh 12.1 | Wee1 stab conf inactive
CCN(CC)S(=O)(=O)c1ccc(NC(=O)c2ccc(Sc3nncn3C)c([N+](=O)[O-])c2)cc1	none
Cc1cc(N2CCCC2)nc(N2C3CCC2CC(O)(c2ccc(F)cc2)C3)n1 (centres undefined)	Wee1 degr inh 16.4 | Wee1 stab conf inactive
CS(=O)(=O)N(CC(=O)N1CCC(C(N)=O)CC1)c1ccccc1Cl	none (no result: p47phox inh, Furin inhibitor, HSV replic up, Wee1 degr inh)
COC(=O)CNC(=O)C1CCCN1C(=O)OC(C)(C)C (centres undefined)	Wee1 degr inh 12.6 | Wee1 stab conf inactive
C#CCNC(=O)C1CCN(c2cc(C)nc(-c3ccccc3)n2)CC1	Wee1 degr inh 12 | Wee1 stab conf inactive
O=C(O)Cc1ccc(N=Nc2c(O)c(C(=O)O)cc3ccccc23)cc1	none
N#Cc1c(-c2ccccc2)nc(SCC(=O)Nc2ccccc2)[nH]c1=O	none
COC(=O)c1c(NC(=O)Cc2ccc(Cl)cc2)sc(C(=O)Nc2ccccc2OC)c1C	none (no result: p47phox inh, Furin inhibitor, HSV replic up, Wee1 degr inh)
CCOC(=O)C1=C(O)C(=O)N(Cc2ccc(C(C)(C)C)cc2)CC1	Wee1 degr inh 14 | Wee1 stab conf inactive
O=C(CN1CCN(c2ccccn2)CC1)N1CC(O)CO1 (centres undefined)	Wee1 degr inh 18 | Wee1 stab conf inactive
Cc1sc2ccccc2[n+]1CCCO	none (no result: p47phox inh, Furin inhibitor, HSV replic up, Wee1 degr inh)
Cc1cc(/C=N/NC(=O)COc2cccc3cccnc23)c(C)n1-c1ccc(O)cc1	Wee1 degr inh 14 | Wee1 stab conf inactive
NCc1c(O)ccc2ccccc12	none
CCc1[nH]nc2c1C1(CCN(C(=O)OCc3ccccc3)CC1)C(C#N)=C(N)O2	Wee1 degr inh 16 | Wee1 stab conf inactive
COc1ccc(CNCCC2(Cc3ccccc3)CC(C)N(C)CC2C)cc1OC (centres undefined)	Wee1 degr inh 16.8 | Wee1 stab conf inactive
COc1ccc(-c2nnc(SCC(=O)N/N=C/c3ccccc3C(=O)O)n2-c2ccc(Cl)cc2)cc1	Wee1 degr inh 12 | Wee1 stab conf inactive
O=C(Nc1nc2c(s1)CCCC2)c1ccc2ncsc2c1	Wee1 degr inh 20.3 (no result: EP2 antag, HSV replic up) | Wee1 stab conf inactive
CCOCCOC(=O)C1=C(C)NC2=C(C(=O)CC(c3ccc(OC)c(OC)c3)C2)C1c1cccs1 (centres undefined)	none (no result: p47phox inh, Furin inhibitor, HSV replic up, Wee1 degr inh)
Cc1cccc(-c2nnc(N(C(=O)C3CCCCC3)C(C)C)s2)c1	none (no result: p47phox inh, Furin inhibitor, HSV replic up, Wee1 degr inh)
O=C(NCc1ccccn1)c1cc(-c2ccc(Cl)cc2Cl)on1	none (no result: p47phox inh, Furin inhibitor, HSV replic up, Wee1 degr inh)
Cc1cc(C)c2c(=O)n(CC(=O)Nc3ccc(Br)c(C)c3)sc2n1	none
CN1CCN(C(=O)C2CC(c3c(F)cccc3Cl)=NO2)CC1 (centres undefined)	Wee1 degr inh 12.9 | Wee1 stab conf inactive
Cc1nc(-c2ccccc2)sc1-c1ccnn1C	Wee1 degr inh 17.5 | Wee1 stab conf inactive
O=C(CO/N=C1\CCCc2nonc21)Nc1ccc(Br)cc1	Wee1 degr inh 12 | Wee1 stab conf inactive
O=C(CSc1nc2sc3c(c2c(=O)[nH]1)CCC3)NCCO	none
COc1ccc(OC)c(NC(=O)CSc2nc3c(C)cc(C)cc3cc2C)c1	none (no result: p47phox inh, Furin inhibitor, HSV replic up, Wee1 degr inh)
O=C(Cn1nnc(-c2cccs2)n1)NCC1OCCc2ccccc21 (centres undefined)	none (no result: p47phox inh, Furin inhibitor, HSV replic up, Wee1 degr inh)
COCCn1nnnc1C(c1ccc(OC)cc1OC)N1CCC(C(N)=O)CC1 (centres undefined)	none (no result: p47phox inh, Furin inhibitor, HSV replic up, Wee1 degr inh)
COc1cc(/C=C/c2nc(O)c([N+](=O)[O-])c(=O)[nH]2)ccc1OCc1cccc(C)c1	none (no result: p47phox inh, Furin inhibitor, HSV replic up, Wee1 degr inh)
O=C(O)Cc1ccc(NC(=O)CCN2C(=O)c3ccc([N+](=O)[O-])cc3C2=O)cc1	Wee1 degr inh 15 | Wee1 stab conf inactive
C=CCn1c(=NC(=O)C2COc3ccccc3O2)sc2cc(S(N)(=O)=O)ccc21 (centres undefined)	none
CC1(C)NC(=O)N(CCCCOc2ccccc2[N+](=O)[O-])C1=O	Wee1 degr inh 11.4 | Wee1 stab conf inactive
Cc1cc(C)n(CCCC(=O)Nc2ccc3[nH]c4c(c3c2)CCCC4)n1	none (no result: p47phox inh, Furin inhibitor, HSV replic up, Wee1 degr inh)
Cc1nc(C)c(C(=O)NC2(c3ccc(F)cc3)CCCC2)s1	none (no result: p47phox inh, Furin inhibitor, HSV replic up, Wee1 degr inh)
O=C(CCc1ccccc1)N1CCCC(n2nc(-c3cccs3)ccc2=O)C1 (centres undefined)	none (no result: p47phox inh, EP2 antag, Furin inhibitor, HSV replic up, Wee1 degr inh)
O=C(NCc1cccs1)c1ccccc1	none
COc1ccc2c(c1)C1(SC(NC(C)=O)=NN1C(C)=O)C(=O)N2C (centres undefined)	none (no result: p47phox inh, Furin inhibitor, HSV replic up, Wee1 degr inh)
CCC(c1ccc(F)cc1)n1cc(C(=O)NCCCN2CCOCC2)nn1 (centres undefined)	none (no result: p47phox inh, EP2 antag, Furin inhibitor, HSV replic up, Wee1 degr inh)
O=C(NCc1cccs1)c1cccc(Nc2nc3ccc(Br)cc3[nH]2)c1	Wee1 degr inh 15 | Wee1 stab conf inactive
O=C1CSC(c2cccc([N+](=O)[O-])c2)N1c1ccc(O)cc1 (centres undefined)	none
CC(=O)c1ccc(Oc2cc(C)nc(NCc3ccccc3)n2)cc1	none
Nc1nc(SCC(=O)N(CCO)CCO)nc2sc3c(c12)CCCC3	none (no result: p47phox inh, Furin inhibitor, HSV replic up, Wee1 degr inh)
CCOC(=O)c1c(C)[nH]c(C(=O)N/N=C\c2ccccc2O)c1C	Wee1 degr inh 12 | Wee1 stab conf inactive
COc1ccc(NC(=O)N(CCc2ccccc2)Cc2nc3ccccc3c(=O)[nH]2)cc1	none (no result: p47phox inh, Furin inhibitor, HSV replic up, Wee1 degr inh)
NS(=O)(=O)c1ccc(NC(=O)CN2C(=O)c3ccccc3C2=O)cc1	Wee1 degr inh 19.2 | Wee1 stab conf inactive
CC(=O)Nc1nc(C)c(CCC2OCCO2)c(=O)[nH]1	Wee1 degr inh 11 | Wee1 stab conf inactive
COC(=O)c1ccc2c(=O)n(CC3CCCO3)c(SCC(=O)NCCc3ccc(S(N)(=O)=O)cc3)nc2c1 (centres undefined)	none
COc1cccc(OCc2nnc(SCC(=O)O)n2C)c1	none (no result: p47phox inh, Furin inhibitor, HSV replic up, Wee1 degr inh)
